Test results taken from PubChem BioAssay (EPA / NIEHS).
Active and inactive are the calls of the source. How the source made its calls: active means hit-call score of the fitted dose curve at least 0.9, where 1 is the maximum; inactive means score below 0.9.

Each compound was assayed against Heat shock factor protein 1 (Homo sapiens) (UniProt Q00613) (assay: ATG_HSE_CIS: Attagene CIS-FACTORIAL HepG2 Assay for human Heat Shock Transcription Factor 1 (HSE) (AID 2282953)). Conditions: HepG2 HSE cis-reporter, Attagene RNA transcription; actives raise or lower the signal.
Chain of Heat shock factor protein 1 (Homo sapiens) (Q00613 whole entry, looked up): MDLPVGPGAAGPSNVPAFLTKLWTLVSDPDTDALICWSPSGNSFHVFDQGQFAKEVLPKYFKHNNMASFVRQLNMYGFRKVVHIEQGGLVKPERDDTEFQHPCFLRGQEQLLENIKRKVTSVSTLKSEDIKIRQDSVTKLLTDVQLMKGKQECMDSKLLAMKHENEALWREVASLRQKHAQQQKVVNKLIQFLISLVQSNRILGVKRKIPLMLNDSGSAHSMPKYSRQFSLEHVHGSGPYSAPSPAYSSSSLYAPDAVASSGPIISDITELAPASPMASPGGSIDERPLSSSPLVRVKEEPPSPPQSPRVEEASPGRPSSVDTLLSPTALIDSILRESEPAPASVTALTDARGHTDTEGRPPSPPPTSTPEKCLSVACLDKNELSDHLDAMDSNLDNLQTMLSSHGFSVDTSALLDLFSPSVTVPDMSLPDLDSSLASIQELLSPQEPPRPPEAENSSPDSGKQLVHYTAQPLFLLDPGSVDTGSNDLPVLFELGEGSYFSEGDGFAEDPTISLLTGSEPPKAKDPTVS
Protocol: ATG_CIS is a cell-based, multiplexed-readout assay that uses HepG2, a human liver cell line, with measurements taken at 24 hours after chemical dosing in a 24-well plate.ATG_HSE_CIS is one of 52 assay component(s) measured or calculated from the ATG_CIS assay. It is designed to make measurements of mRNA induction, a form of inducible reporter, as detected with fluorescence intensity signals by Reverse transcription polymerase chain reaction (RT-PCR) and Capillary electrophoresis technology.Data from the assay component ATG_HSE_CIS was analyzed into 1 assay endpoint. This assay endpoint, ATG_HSE_CIS, was analyzed with bidirectional fitting relative to DMSO as the negative control and baseline of activity. Using a type of inducible reporter, measures of mRNA for gain or loss-of-signal activity can be used to understand the reporter gene at the transcription factor-level as they relate to the gene HSF1. Furthermore, this assay endpoint can be referred to as a primary readout, because this assay has produced multiple assay endpoints where this one serves a reporter gene function. To generalize the intended target to other relatable targets, this assay endpoint is annotated to the dna binding intended target family, where the subfamily is heat shock protein.
Human liver HepG2 cells are transiently transfected with multiple reporter transcription units (MRTUs) in 6-well plates using FuGene 6 reagent (Roche; 3 ml FuGene/1 mg DNA). The MRTU constructs are regulated by a cis-regulating element (promoter). […] A major difference between the CIS and TRANS system is that in CIS activities of endogenous TFs are measured, whereas the TRANS assay evaluates changes in activities of exogenous, chimeric NR-Gal4 proteins. […] At the end of 24 hour incubation, total RNA was isolated using TriZol reagent (Invitrogen). The isolated RNA is then reverse-transcribed using oligo(dT) primer and Mo-MLV reverse transcriptase (Invitrogen) with DNAse I (Ambion) treatment for 30 min. The one-tenth of the produced cDNA was amplified by PCR using Taq DNA polymerase (Invitrogen) and two reporter sequence-specific primers. The PCR products were fluorescently labeled by primer extension with 6-arboxyfluorescein (6-FAM) 5'-labeled reporter sequence-specific primer (2 min at 95 C, 20 s at 68 C and 10 min at 72 C) and these products were digested with 5U of HpaI (New England Biolabs) for 2h at 37 C. The fragments were purified using Qiaquick PCR columns (Qiagen), analyzed on an ABI 3130xL genetic analyzer (Applied Biosystems) with peak positions identified by using a set of X-rhodamine (ROX)-labeled MapMarker1000 molecular weight standards (BioVentures). The raw capillary electrophoresis data was processed using Attagraph software (Attagene).
With `CCOC(=O)C1OC1(C)c1ccccc1` (stereo not given) the outcome was “inactive”. With `CCC(C)(C)O` the outcome was “inactive”. In the case of `O=[N+]([O-])O.O=[N+]([O-])O.[Cd]`, the AC50 is reported as 1.42 µM (active). In the case of `O=C(CCl)c1ccccc1`, the outcome is reported as “inactive”. For `C[C@]12CC[C@H](O)C[C@H]1CC[C@@H]1[C@@H]2C[C@@H](O)[C@]2(C)[C@@H](C3=CC(=O)OC3)CC[C@]12O`, the AC50 was 2.96 µM (active). For `CN(N=O)c1ccccc1`, the outcome was “inactive”. `O=c1c2ccccc2c(=O)c2c1cc(Cl)c1[nH]c3c([nH]c12)c(Cl)cc1c(=O)c2ccccc2c(=O)c13` was tested, and the outcome was “inactive”. For `O=C(NC(=O)c1c(F)cccc1F)Nc1ccc(Oc2ccc(C(F)(F)F)cc2Cl)cc1F`, the outcome was “inactive”. `S=c1[nH]c2ccccc2[nH]1` was tested, and the outcome was “inactive”. With `Oc1ccc(Cl)cc1` the outcome was “inactive”. In the case of `CC1CCC(=O)O1` (stereo not given), the outcome is reported as “inactive”. With `ClCC(Cl)Cl` the outcome was “inactive”. For `Cc1cc(C)c(C2=C(OC(=O)CC(C)(C)C)C3(CCCC3)OC2=O)c(C)c1`, the AC50 was 170 µM (active). With `CCCCNP(N)(N)=S` the outcome was “inactive”. For `CC(C)C(=O)Cl`, the outcome was “inactive”. `N#Cc1cc(I)c(O)c(I)c1` was tested, and the outcome was “inactive”. `CC(C)(Cl)Cl` was tested, and the outcome was “inactive”. With `CCCCCCCCCCCC#N` the outcome was “inactive”. With `O=C1Nc2ccc(Cl)cc2C(c2ccccc2)=NC1O` (stereo not given) the outcome was “inactive”. `CC(C)(c1cc(Cl)c(O)c(Cl)c1)c1cc(Cl)c(O)c(Cl)c1` was tested, and the AC50 was 56.5 µM (active). In the case of `O=[N+]([O-])C=Cc1ccccc1`, the AC50 is reported as 11.4 µM (active). `Nc1ccccc1C(=O)Oc1ccc2ccccc2c1` was tested, and the AC50 was 27.7 µM (active). For `N#Cc1cccc(C#N)c1`, the outcome was “inactive”. For `[Cl-].[Cl-].[Cl-].[Yb+3]`, the outcome was “inactive”. For `COc1ncc(F)c2nc(S(=O)(=O)Nc3c(F)cccc3F)nn12`, the outcome was “inactive”. For `CC1CCCC1.[C-]#[O+].[C-]#[O+].[C-]#[O+].[Mn]`, the outcome was “inactive”. For `CCC(C)c1cc(C(C)(C)C)cc(-n2nc3ccccc3n2)c1O` (stereo not given), the outcome was “inactive”. With `CCc1cc(C)cc(CC)c1-c1c(OC(=O)C(C)(C)C)n2n(c1=O)CCOCC2` the outcome was “inactive”. With `O=[N+]([O-])O` the outcome was “inactive”. `COc1ccc(CO)cc1` was tested, and the outcome was “inactive”. For `Nc1cc(Cl)cc(Cl)c1`, the outcome was “inactive”. In the case of `CCC1CCC(=O)O1` (stereo not given), the outcome is reported as “inactive”. For `O=C=Nc1ccccc1`, the outcome was “inactive”. `O=C1C=CC(=O)C=C1` was tested, and the outcome was “inactive”. In the case of `CCc1cccc(C)c1N(C(=O)CCl)[C@@H](C)COC`, the outcome is reported as “inactive”. In the case of `CCOP(=O)(OCC)OCC`, the outcome is reported as “inactive”. For `CCOC(=O)N(C)N=O`, the outcome was “inactive”. For `Oc1ccc(C2(c3ccc(O)cc3)c3ccccc3-c3ccccc32)cc1`, the AC50 was 17.5 µM (active). In the case of `[CH3][Sn]([CH3])([Cl])[Cl]`, the AC50 is reported as 114 µM (active). `O=C1C(Cl)=C(Cl)C(=O)C(Cl)=C1Cl` was tested, and the AC50 was 89.5 µM (active).
